Experimental data published in PubChem BioAssay (NCATS).
Records with an inconclusive call do not appear. A call without a number means that no potency is given here. Values without a mark were called inactive. Calls of active or inactive are those of the source. Calls come from the whole dose curve; as a rule, active = well fitted cell-killing curve with a large enough effect; inconclusive = small, poorly fitted or top-dose-only effect, or effect the other way; inactive = no such curve, though single readings can be large or run the other way.

Key:
[1] = Viability qHTS for spleen associated tyrosine kinase inhibitor (SYKi) naive MV4-11 cells (AID 1963823); note: nearly all actives have a fitted effect of over 40% in size
Method in brief: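 Read-out: CellTiter-Glo luminescence. Exposure: 72 hr, 37 C, 5% CO2, 95% humidity. Cells: MV4-11 without SYK inhibitor history, 500/well, qHTS format.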

[2] = Viability qHTS for spleen associated tyrosine kinase inhibitor (SYKi) drug resistant MV4-11 cells (AID 1963824); note: nearly all actives have a fitted effect of over 35% in size
Method in brief: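 SYK inhibitor-resistant MV4-11 AML cells, 500 per well, added to predispensed compounds and incubated 72 hr at 37 C, 5% CO2. Viability measured by CellTiter-Glo luminescence after 10 min at room temperature.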
Potency is the fitted concentration of half-maximal effect.

SMILES | Potency [1] | Potency [2]
C/C=C1\[C@H](OC2OC(COC3OC(CO)C(O)C(O)C3O)C(O)C(O)C2O)OC=C(C(=O)OC)[C@H]1CC(=O)OCCc1ccc(O)cc1 (stereo partly drawn) | inactive | inactive
CC(C)(C)S(=O)(=O)c1ccc2nccc(Nc3n[nH]c4ccc(F)cc34)c2c1 | 7.42 µM (active) | 9.34 µM (active)
C#CCN(Cc1cc2c(=O)[nH]c(C)nc2cc1Br)c1ccc(C(=O)NCc2cccnc2)cc1 | inactive | inactive
CC1CCC23COC(=O)C2=CC(O)CC3C1(C)CCc1ccoc1 (stereo not drawn) | inactive | inactive
CN(C)CCOc1cc(NS(=O)(=O)c2c(Cl)cc(C(F)(F)F)cc2Cl)ccc1Cl | inactive | inactive
CO[C@H]1O[C@@H]2O[C@]3(C)CC[C@H]4[C@H](C)CC[C@@H]([C@H]1C)[C@@]24OO3 | 1.84 µM (active) | 2.91 µM (active)
COc1cc(O)c2c(c1)C1OC1C[C@H](O)[C@H](O)C(=O)/C=C\C[C@H](C)OC2=O (stereo partly drawn) | 3.26 µM (active) | 4.61 µM (active)
C/C(=C\CO[C@@H]1O[C@H](CO[C@H]2OC[C@](O)(CO)[C@H]2O)[C@@H](O)[C@H](O)[C@H]1O)C(C)(C)O | inactive | inactive
O=c1cc(-c2cccc(O)c2)oc2c(O)c(O)ccc12 | 14.6 µM (active) | 16.4 µM (active)
CC(O)/C=C/C1C(C)C(O[C@@H]2O[C@H](CO)[C@@H](O)[C@H](O)[C@H]2O)C(O)CC1(C)C (stereo partly drawn) | inactive | inactive
COc1c2c(c(C)c3c1C(=O)OC3)O[C@@]1(C)CC(O)C(C(C)(C)O)[C@](C)(CCC(=O)O)[C@H]1C2 (stereo partly drawn) | 7.96 µM (active) | 7.09 µM (active)
CC(O)(C(=O)O)C1CCC2(C)C1CCC1(C)C2CCC2C3(C)CCC(O)C(C)(COC4OC(CO)C(O)C(O)C4O)C3CCC21C (stereo not drawn) | inactive | inactive
CC1CCC2(OC1)OC1CC3C4CC=C5CC(O)CC(O[C@@H]6OC[C@@H](O)[C@H](O)[C@H]6O)C5(C)C4CCC3(C)C1(O)C2C (stereo partly drawn) | inactive | inactive
O=C(/C=C/c1ccccc1O)O[C@@H]1O[C@H](CO)[C@@H](O)[C@H](O)[C@H]1O | inactive | inactive
CN[C@H]1CCN(C(=O)c2ccc(Nc3ncc(F)c(-c4cnc(C)n4C(C)C)n3)cc2)C1 | 0.058 µM (active) | 0.0517 µM (active)
O=C(O[C@H]1[C@@H]2C=CO[C@@H](O[C@@H]3O[C@H](CO)[C@@H](O)[C@H](O)[C@H]3O)[C@@H]2[C@@]2(CO)O[C@@H]12)c1ccc(O)cc1 | inactive | inactive
COc1cc(N)c(Cl)cc1C(=O)NC[C@@H]1CCN2CCC[C@@H]12 | inactive | inactive
C[C@H]1CC[C@H]2[C@@H](C=C[C@@](C)(O)[C@]2(C)C(=O)CCO)C1 | inactive | inactive
CCC(C)C1NC(=O)C(Cc2ccccc2)NC(=O)C(CCCCCC(=O)C(O)CO)NC(=O)C2CCCCN2C1=O (stereo not drawn) | 2.43 µM (active) | 1.93 µM (active)
OC[C@H]1O[C@@H](OC(CCCCc2ccc(O)cc2)CCc2ccc(O)cc2)[C@H](O)[C@@H](O)[C@@H]1O (stereo partly drawn) | inactive | inactive
CCOC(=O)c1cnn(-c2ccccc2)c1NC(=O)c1cc2nc(-c3ccco3)cc(C(F)(F)Cl)n2n1 | inactive | inactive
CC(C)[C@@H](C)/C=C/[C@@H](C)[C@H]1CC[C@H]2C3=CC=C4C[C@@H](O)CC[C@]4(C)C3=CC[C@]12C | 16.4 µM (active) | 11.6 µM (active)
C=C1CC[C@H]2[C@@](C)(CCC[C@@]2(C)C(=O)O)[C@@H]1CCC(C)CCO (stereo partly drawn) | inactive | inactive
Cc1c(-c2ccnc(Nc3cc(Br)cc(C(F)(F)F)c3)n2)sc(=O)n1C | inactive | inactive
CCC(NC(=O)CC(NC(=O)C(CO)NC(=O)C(CC)NC(=O)c1ccc[nH]1)c1ccccc1)C(=O)O (stereo not drawn) | inactive | inactive
CC(=O)c1c(O)cc(O[C@@H]2O[C@H](CO)[C@@H](O)[C@H](O)[C@H]2O)cc1O | inactive | inactive
C/C=C1\[C@H](O[C@@H]2O[C@H](CO)[C@@H](O)[C@H](O)[C@H]2O)OC=C(C(=O)OCCc2ccc(O)cc2)[C@H]1CC(=O)OCCc1ccc(O)cc1 | inactive | inactive
CC(=O)OC1C=C(C(=O)O)C2(CO)CCC(C)C(C)(CCc3ccoc3)C2C1 (stereo not drawn) | inactive | inactive
COc1cc(OC)cc(N2CCN(C(=O)Nc3nc4cc(F)ccc4nc3OC)CC2)c1 | 0.934 µM (active) | 1.05 µM (active)
